# Measured values taken from article PMC7862700, “An all-to-all approach to the identification of sequence-specific readers for epigenetic DNA modifications on cytosine”.
# How the values were obtained:
# Experiment in all cases: DAPPL (digital affinity profiling via proximity ligation, sequencing); 10 mM Tris-HCl pH 7.5, 50 mM NaCl, 1 mM DTT, 4% glycerol, room temperature, 30 min; GST-TFs on glutathione beads, 16-mer random dsDNA library, 0.1% formaldehyde crosslink after washing; high values mean tight binding
# FEV = biological target: T1, FEV (Homo sapiens, UniProt Q99581 1-238); conditions: protein: recombinant; tags: N-terminal GST; dsDNA, one strand shown
# T1 sequence: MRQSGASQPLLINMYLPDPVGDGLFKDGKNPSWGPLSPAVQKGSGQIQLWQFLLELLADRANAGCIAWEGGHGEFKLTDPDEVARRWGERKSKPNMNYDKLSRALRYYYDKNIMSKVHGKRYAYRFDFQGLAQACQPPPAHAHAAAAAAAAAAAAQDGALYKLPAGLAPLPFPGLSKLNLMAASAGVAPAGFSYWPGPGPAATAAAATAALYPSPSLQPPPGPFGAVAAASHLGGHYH
# In short: (§1)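 In yeast, human transcription factors were expressed with a GST fusion, then pulled down on glutathione beads and given DNA barcodes. Pooled with a tag-only sample, they were exposed to 200 nmole of a 16-mer random double-stranded DNA library (Tris/NaCl/DTT/glycerol buffer, room temperature, 30 min), washed, crosslinked with 0.1% formaldehyde, proximity-ligated using BsaI/T4 ligase for 1 h at 37 °C, PCR-amplified and read on an Illumina NextSeq500. Each hexamer's frequency of reads for a factor, divided by the matching frequency for the tag-only sample, gives the binding signal.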
# ETV5 = ETV5 (Homo sapiens, UniProt P41161 1-510); conditions: protein: recombinant; tags: N-terminal GST; dsDNA, one strand shown
# In short: as §1
# HSF1 = HSF1 (Homo sapiens, UniProt Q00613 1-529); conditions: protein: recombinant; tags: N-terminal GST; chain copies: 3; dsDNA, one strand shown
# In short: as §1
# SPIC = biological target: T2, SPIC (Homo sapiens, UniProt Q8N5J4 1-248); conditions: protein: recombinant; tags: N-terminal GST; dsDNA, one strand shown
# T2 sequence: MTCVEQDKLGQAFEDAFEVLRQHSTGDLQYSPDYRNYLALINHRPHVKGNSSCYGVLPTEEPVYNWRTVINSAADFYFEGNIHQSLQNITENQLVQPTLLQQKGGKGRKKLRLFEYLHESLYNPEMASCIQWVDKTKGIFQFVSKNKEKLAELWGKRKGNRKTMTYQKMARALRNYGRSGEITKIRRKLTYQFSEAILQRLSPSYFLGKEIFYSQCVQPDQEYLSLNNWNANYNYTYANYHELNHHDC
# In short: as §1
# ELF4 = ELF4 (Homo sapiens, UniProt Q99607 1-663); conditions: protein: recombinant; tags: N-terminal GST; dsDNA, one strand shown
# In short: as §1
# ELK4 = biological target: T3, ELK4 (Homo sapiens, UniProt P28324-2 1-405); conditions: protein: recombinant; tags: N-terminal GST; dsDNA, one strand shown
# T3 sequence: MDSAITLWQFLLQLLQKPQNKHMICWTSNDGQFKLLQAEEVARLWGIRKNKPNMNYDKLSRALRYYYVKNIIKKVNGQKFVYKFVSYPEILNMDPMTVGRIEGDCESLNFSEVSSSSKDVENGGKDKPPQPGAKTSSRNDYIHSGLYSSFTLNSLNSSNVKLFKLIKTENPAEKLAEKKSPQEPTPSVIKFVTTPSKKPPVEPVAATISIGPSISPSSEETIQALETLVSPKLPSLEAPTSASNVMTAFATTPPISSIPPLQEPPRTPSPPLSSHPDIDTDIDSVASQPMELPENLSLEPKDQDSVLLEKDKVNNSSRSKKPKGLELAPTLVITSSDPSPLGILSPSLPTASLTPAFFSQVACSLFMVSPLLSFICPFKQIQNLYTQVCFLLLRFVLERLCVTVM
# In short: as §1
# ETV2 = biological target: T4, ETV2 (Homo sapiens, UniProt O00321 1-342); conditions: protein: recombinant; tags: N-terminal GST; dsDNA, one strand shown
# T4 sequence: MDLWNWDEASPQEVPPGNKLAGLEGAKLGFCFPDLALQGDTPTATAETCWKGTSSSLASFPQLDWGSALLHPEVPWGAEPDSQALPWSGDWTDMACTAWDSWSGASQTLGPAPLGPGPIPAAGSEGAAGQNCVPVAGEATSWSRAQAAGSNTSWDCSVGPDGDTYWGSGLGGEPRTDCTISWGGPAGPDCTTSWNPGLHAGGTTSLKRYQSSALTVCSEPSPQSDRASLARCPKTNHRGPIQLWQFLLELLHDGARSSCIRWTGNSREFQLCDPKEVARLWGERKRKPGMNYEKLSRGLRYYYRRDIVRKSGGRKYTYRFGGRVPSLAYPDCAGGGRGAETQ
# In short: as §1
# ELF3 = biological target: T5, ELF3 (Homo sapiens, UniProt P78545 1-371); conditions: protein: recombinant; tags: N-terminal GST; dsDNA, one strand shown
# T5 sequence: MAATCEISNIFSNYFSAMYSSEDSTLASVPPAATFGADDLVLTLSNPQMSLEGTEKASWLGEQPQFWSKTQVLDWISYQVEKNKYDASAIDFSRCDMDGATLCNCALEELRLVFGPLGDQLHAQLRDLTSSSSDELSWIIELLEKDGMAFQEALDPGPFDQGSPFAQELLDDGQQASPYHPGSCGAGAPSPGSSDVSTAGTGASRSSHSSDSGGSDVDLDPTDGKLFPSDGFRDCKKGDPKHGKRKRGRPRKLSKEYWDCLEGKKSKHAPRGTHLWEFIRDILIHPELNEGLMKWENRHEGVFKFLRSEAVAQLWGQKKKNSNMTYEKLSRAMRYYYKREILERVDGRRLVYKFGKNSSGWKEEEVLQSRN
# In short: as §1
# CRX = CRX (Homo sapiens, UniProt O43186 1-299); conditions: protein: recombinant; tags: N-terminal GST; dsDNA, one strand shown
# In short: as §1
# ETV1 = ETV1 (Homo sapiens, UniProt P50549 1-477); conditions: protein: recombinant; tags: N-terminal GST; dsDNA, one strand shown
# In short: as §1
# ERF = biological target: T6, ERF (Homo sapiens, UniProt P50548 1-548); conditions: protein: recombinant; tags: N-terminal GST; dsDNA, one strand shown
# T6 sequence: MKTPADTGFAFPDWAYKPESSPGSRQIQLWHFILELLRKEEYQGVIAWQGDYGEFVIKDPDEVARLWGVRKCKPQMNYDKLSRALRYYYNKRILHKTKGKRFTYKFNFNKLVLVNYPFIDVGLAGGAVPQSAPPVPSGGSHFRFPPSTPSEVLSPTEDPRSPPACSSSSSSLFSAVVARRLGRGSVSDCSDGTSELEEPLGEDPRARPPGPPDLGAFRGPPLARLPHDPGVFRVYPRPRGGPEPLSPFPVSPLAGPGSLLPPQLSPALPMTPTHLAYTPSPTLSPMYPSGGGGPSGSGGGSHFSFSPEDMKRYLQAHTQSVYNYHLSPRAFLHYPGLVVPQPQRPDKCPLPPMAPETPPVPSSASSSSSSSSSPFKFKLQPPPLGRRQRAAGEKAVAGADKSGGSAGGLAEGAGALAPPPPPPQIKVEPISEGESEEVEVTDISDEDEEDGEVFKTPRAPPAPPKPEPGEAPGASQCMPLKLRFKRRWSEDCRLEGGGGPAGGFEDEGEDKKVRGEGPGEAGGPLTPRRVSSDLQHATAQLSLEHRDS
# In short: as §1
# ETV3L = biological target: T7, ETV3L (Homo sapiens, UniProt Q6ZN32 1-361); conditions: protein: recombinant; tags: N-terminal GST; dsDNA, one strand shown
# T7 sequence: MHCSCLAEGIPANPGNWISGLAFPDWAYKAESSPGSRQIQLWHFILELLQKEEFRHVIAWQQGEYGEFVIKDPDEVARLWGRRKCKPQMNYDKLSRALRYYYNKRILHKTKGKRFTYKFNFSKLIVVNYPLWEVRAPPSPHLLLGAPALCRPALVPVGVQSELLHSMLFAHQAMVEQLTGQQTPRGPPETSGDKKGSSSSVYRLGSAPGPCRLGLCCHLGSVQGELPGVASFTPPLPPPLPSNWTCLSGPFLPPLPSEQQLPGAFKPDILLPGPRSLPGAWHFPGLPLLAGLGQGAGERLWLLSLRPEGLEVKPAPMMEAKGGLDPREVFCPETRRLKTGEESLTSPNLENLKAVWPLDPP
# In short: as §1
# ETS2 = biological target: T8, ETS2 (Homo sapiens, UniProt P15036 1-469); conditions: protein: recombinant; tags: N-terminal GST; dsDNA, one strand shown
# T8 sequence: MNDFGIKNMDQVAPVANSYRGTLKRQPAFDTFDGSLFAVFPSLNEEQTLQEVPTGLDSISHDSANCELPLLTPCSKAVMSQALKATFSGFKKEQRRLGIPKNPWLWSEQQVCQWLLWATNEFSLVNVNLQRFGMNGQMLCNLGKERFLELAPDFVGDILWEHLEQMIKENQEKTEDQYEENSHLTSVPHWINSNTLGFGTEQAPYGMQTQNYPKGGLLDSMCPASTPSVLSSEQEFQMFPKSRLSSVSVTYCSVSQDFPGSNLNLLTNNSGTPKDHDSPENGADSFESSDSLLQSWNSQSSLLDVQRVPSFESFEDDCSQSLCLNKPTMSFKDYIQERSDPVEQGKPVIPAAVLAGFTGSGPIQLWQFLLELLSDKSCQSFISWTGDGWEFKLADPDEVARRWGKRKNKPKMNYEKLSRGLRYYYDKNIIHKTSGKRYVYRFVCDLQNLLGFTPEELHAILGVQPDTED
# In short: as §1
# SPDEF = biological target: T9, SPDEF (Homo sapiens, UniProt O95238 1-335); conditions: protein: recombinant; tags: N-terminal GST; dsDNA, one strand shown
# T9 sequence: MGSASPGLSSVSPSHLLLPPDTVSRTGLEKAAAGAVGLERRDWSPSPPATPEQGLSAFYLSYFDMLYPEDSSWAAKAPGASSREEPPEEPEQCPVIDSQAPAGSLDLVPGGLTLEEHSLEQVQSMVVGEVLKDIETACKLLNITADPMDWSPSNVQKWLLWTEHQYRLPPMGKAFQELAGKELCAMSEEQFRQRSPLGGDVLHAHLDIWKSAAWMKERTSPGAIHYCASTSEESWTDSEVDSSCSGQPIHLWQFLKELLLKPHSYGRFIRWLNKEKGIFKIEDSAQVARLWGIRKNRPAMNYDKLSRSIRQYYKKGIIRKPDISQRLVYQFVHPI
# In short: as §1
# ETV7 = biological target: T10, ETV7 (Homo sapiens, UniProt Q9Y603 1-341); conditions: protein: recombinant; tags: N-terminal GST; dsDNA, one strand shown
# T10 sequence: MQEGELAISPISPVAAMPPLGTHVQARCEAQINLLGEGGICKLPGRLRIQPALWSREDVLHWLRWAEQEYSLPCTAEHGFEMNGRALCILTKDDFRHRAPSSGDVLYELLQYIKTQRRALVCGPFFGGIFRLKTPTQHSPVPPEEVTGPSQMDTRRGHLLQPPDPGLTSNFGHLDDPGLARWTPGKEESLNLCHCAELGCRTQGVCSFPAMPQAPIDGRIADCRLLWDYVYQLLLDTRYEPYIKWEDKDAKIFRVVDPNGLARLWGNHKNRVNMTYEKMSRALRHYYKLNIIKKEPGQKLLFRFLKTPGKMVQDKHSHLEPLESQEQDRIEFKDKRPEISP
# In short: as §1
# ELF5 = biological target: T11, ELF5 (Homo sapiens, UniProt Q9UKW6-2 1-255); conditions: protein: recombinant; tags: N-terminal GST; dsDNA, one strand shown
# T11 sequence: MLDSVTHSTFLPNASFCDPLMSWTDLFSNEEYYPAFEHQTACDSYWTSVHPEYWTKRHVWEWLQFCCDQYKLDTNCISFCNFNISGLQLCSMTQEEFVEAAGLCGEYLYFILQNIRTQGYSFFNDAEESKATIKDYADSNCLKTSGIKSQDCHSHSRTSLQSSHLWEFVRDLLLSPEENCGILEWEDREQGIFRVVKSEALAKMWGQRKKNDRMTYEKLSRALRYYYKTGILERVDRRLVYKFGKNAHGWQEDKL
# In short: as §1
# ETV3 = biological target: T12, ETV3 (Homo sapiens, UniProt P41162-2 1-143); conditions: protein: recombinant; tags: N-terminal GST; dsDNA, one strand shown
# T12 sequence: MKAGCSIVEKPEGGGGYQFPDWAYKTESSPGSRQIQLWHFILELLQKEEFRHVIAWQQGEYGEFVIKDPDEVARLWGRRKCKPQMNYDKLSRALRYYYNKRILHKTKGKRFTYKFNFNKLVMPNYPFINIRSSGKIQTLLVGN
# In short: as §1
# ETV6 = ETV6 (Homo sapiens, UniProt P41212 1-452); conditions: protein: recombinant; tags: N-terminal GST; dsDNA, one strand shown
# In short: as §1
# Chain of ETV5 (P41161 whole entry): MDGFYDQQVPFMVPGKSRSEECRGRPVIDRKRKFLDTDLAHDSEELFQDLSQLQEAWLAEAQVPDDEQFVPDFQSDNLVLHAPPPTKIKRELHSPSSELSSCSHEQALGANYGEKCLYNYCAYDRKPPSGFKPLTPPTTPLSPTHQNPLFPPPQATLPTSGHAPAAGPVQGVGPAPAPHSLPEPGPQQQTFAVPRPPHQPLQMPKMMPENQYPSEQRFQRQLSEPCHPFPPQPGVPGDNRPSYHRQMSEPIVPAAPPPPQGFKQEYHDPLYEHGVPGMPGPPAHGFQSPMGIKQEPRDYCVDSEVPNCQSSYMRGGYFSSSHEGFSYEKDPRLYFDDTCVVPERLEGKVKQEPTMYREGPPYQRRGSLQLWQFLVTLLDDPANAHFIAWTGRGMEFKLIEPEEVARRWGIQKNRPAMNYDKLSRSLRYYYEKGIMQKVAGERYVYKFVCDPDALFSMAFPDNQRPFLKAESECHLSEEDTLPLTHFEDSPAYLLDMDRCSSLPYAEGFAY
# Chain of ETV6 (P41212 whole entry): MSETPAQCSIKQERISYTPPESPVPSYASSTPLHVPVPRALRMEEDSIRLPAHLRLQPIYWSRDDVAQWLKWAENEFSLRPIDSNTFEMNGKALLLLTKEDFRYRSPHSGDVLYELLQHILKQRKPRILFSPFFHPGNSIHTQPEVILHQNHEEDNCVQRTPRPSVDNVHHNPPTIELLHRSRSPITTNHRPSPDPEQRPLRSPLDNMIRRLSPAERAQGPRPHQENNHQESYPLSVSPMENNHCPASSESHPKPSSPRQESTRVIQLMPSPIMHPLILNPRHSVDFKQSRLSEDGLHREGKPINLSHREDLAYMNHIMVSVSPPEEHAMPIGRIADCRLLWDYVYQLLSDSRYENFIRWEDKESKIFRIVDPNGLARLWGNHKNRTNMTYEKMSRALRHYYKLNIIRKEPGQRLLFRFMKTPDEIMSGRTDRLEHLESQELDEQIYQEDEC
# Chain of ETV1 (P50549 whole entry): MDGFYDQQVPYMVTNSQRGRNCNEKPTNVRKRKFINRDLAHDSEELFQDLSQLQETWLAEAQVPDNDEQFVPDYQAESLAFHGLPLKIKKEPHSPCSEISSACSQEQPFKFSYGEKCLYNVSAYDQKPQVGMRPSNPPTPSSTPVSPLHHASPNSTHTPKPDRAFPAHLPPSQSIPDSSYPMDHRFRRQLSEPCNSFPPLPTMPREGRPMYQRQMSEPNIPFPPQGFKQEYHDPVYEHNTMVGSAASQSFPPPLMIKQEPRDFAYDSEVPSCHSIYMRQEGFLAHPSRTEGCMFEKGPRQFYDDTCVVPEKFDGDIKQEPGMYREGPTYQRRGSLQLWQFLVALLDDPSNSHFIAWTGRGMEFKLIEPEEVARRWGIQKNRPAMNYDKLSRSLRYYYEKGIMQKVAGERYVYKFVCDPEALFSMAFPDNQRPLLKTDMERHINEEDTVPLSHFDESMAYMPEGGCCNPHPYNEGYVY
# Chain of CRX (O43186 whole entry): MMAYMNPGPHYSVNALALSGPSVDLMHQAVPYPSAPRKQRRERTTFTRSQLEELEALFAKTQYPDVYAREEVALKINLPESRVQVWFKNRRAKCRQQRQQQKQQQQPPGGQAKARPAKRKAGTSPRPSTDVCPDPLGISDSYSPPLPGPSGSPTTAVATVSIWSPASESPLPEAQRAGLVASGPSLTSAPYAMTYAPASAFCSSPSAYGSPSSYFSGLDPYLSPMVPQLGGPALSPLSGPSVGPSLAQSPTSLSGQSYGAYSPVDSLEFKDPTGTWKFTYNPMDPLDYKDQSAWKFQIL
# Chain of ELF4 (Q99607 whole entry): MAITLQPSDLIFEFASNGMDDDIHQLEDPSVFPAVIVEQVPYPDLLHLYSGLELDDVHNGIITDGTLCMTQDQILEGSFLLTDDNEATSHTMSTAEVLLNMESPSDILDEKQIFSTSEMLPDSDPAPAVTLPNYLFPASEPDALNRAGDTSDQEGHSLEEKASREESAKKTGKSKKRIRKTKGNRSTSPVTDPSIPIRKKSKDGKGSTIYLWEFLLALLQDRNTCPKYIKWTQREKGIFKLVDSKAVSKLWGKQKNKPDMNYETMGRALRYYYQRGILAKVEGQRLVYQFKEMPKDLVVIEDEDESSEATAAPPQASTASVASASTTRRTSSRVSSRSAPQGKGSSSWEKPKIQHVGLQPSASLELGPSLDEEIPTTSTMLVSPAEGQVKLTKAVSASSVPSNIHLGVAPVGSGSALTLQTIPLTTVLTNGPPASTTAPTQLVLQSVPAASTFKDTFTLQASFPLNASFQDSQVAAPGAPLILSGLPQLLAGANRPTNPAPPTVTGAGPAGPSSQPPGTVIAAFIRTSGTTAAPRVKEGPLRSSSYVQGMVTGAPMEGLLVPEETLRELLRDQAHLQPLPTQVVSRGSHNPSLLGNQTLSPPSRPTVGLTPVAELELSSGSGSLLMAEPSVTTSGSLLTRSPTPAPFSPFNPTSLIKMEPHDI
# Chain of HSF1 (Q00613 whole entry): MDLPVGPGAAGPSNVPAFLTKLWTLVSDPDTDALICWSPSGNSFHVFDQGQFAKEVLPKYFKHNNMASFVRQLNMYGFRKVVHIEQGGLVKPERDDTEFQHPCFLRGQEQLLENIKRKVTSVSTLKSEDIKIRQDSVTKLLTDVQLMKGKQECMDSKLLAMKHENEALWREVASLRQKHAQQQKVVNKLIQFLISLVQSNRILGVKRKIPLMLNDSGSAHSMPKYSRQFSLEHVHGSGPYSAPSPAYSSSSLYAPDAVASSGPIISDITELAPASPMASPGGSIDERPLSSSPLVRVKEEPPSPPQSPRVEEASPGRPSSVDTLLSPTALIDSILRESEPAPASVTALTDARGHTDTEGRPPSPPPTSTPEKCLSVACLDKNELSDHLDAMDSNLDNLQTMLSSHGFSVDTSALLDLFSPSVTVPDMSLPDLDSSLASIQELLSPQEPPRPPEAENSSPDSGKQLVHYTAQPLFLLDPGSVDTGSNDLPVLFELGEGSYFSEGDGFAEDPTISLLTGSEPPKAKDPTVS
sequence,measurement,setting,value
TATACT,binding signal,FEV,"1.29 fold enrichment (6-mer frequency, TF over GST control)"
same,binding signal,ETV5,"1.34 fold enrichment (6-mer frequency, TF over GST control)"
same,binding signal,HSF1,"1.4 fold enrichment (6-mer frequency, TF over GST control)"
same,binding signal,SPIC,"1.43 fold enrichment (6-mer frequency, TF over GST control)"
same,binding signal,ELF4,"1.31 fold enrichment (6-mer frequency, TF over GST control)"
same,binding signal,ELK4,"1.25 fold enrichment (6-mer frequency, TF over GST control)"
same,binding signal,ETV2,"1.31 fold enrichment (6-mer frequency, TF over GST control)"
same,binding signal,ELF3,"1.3 fold enrichment (6-mer frequency, TF over GST control)"
same,binding signal,CRX,"1.68 fold enrichment (6-mer frequency, TF over GST control)"
same,binding signal,ETV1,"1.34 fold enrichment (6-mer frequency, TF over GST control)"
same,binding signal,ERF,"1.3 fold enrichment (6-mer frequency, TF over GST control)"
same,binding signal,ETV3L,"1.29 fold enrichment (6-mer frequency, TF over GST control)"
same,binding signal,ETS2,"1.38 fold enrichment (6-mer frequency, TF over GST control)"
same,binding signal,SPDEF,"1.52 fold enrichment (6-mer frequency, TF over GST control)"
same,binding signal,ETV7,"1.31 fold enrichment (6-mer frequency, TF over GST control)"
same,binding signal,ELF5,"1.34 fold enrichment (6-mer frequency, TF over GST control)"
same,binding signal,ETV3,"1.34 fold enrichment (6-mer frequency, TF over GST control)"
same,binding signal,ETV6,"1.45 fold enrichment (6-mer frequency, TF over GST control)"
